Screens from PubChem.
Only some compounds are listed: those with a hit (about 2.4% of all), similar ones and a draw of the others.
D2 PAM-1: human D2 receptor positive allosteric modulation. P14416. hit rate 0.23% among 360,000. potentiation, % (no concentration beside the values). AID 624464. DiscoveRx D2 beta-arrestin cells, luminescence, 90 min; 100% = 57 uM dopamine signal; in the data active means potentiation above about 50%
Target sequence (P14416 whole entry, looked up): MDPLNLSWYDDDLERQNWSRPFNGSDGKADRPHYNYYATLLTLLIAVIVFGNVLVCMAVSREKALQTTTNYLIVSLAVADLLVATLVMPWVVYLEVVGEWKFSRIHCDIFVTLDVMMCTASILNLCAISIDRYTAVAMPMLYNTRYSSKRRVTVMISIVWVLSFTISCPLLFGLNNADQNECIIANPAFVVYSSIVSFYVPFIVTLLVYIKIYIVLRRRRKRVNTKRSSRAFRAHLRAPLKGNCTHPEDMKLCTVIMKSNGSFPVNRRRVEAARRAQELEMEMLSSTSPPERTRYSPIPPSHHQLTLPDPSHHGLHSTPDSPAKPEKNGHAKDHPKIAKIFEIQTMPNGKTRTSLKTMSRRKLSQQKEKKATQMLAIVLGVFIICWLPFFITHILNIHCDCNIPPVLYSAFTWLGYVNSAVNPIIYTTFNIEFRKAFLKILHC
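PathHunter beta-arrestin assay in DiscoveRx D2 cells. Compounds were added with an EC20 of dopamine (50 nM final) for 90 min at 37 deg C. Luminescence was read 1 h after detection reagent, with 57 uM dopamine as the EC100 control.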
D2 ag-1: activates the human D2 dopamine receptor; P14416; DiscoveRx PathHunter D2 beta-arrestin, luminescence, 90 min; 100% = 57 uM dopamine signal; activation, % (no concentration beside the values); hit rate 0.084% among 360,000; AID 624465; in the data active means activation above about 40%
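DiscoveRx PathHunter D2 beta-arrestin cells (2,100/well) attached overnight, then compound-stimulated 90 min at 37 C in HBSS/10 mM HEPES/0.1% Tween-20 buffer; beta-galactosidase complementation read by luminescence after 1 h at ambient temperature. Dopamine 57 uM final (EC100) as control.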
D2 antag: antagonists of human D2 dopamine receptor | P14416 | hit rate 2% among 340,000 | HEK293 TREx D2 cells, calcium flux, dopamine EC80 | AID 485344 | inhibition, % at 10 µM; in the data active means inhibition above about 30%; inactive means below that, where a call was filed
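Compounds are added to dye-loaded, induced HEK293 T-REx cells coupled to calcium release via D2; after a 3 min kinetic read an EC80 dopamine stimulus is given and fluorescence is recorded for 3 more min.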
D2 PAM-2: D2 dopamine receptor (human) potentiation; AID 485347; potentiation, % at 10 µM; HEK293 T-REx D2, calcium flux, EC20 dopamine potentiation; hit rate 0.34% among 340,000; P14416;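 active means potentiation over 3 SD above the plate norm, cut at about 30% in these data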
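Potentiation of an EC20 dopamine calcium response measured kinetically over 180 s, after a preceding 180 s compound-only read flagging agonists. Cells: inducible Hek293 Trex D2 line, 4000/well, cultured overnight at 30 C before dye loading.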
D2 ag-2: agonists of human D2 dopamine receptor | P14416 | HEK293 T-REx D2 cells, calcium flux agonist mode | activation, % at 2 µM | hit rate 0.53% among 340,000;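 active means activation over 3 SD above normal in the single-dose calcium agonist read, cut at about 30% in these data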
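HEK293 Trex D2 cells, tetracycline-induced, o/n 30 C 5% CO2; no-wash Ca dye, RT 30–90 min; 10-cycle baseline, 23 nl cpd added, kinetic Ca read 180 s; agonist hits = positive Ca response.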
Each line names hits and unclear results; the compound was inactive in the other large screens; ! = not active in a repeat.

C=C(C)COc1ccc(-c2[nH]ncc2-c2ccc(OC)cc2)c(O)c1	none (no result: D2 ag-2)
O=C(COC(=O)/C=C/c1cccc([N+](=O)[O-])c1)Nc1ccc(Cl)cn1	D2 antag 39
CCO[C@H]1OC(C(=O)O)=C[C@@H](c2csc3ccccc23)[C@@H]1CCCO	D2 antag 32
Cc1ccc2nc(NC(=O)CSc3cc(C)[nH]c(=O)n3)sc2c1	none (no result: D2 PAM-1, D2 ag-1, D2 antag)
OCCC1CN(Cc2cc(F)ccc2F)CCN1CCCc1ccccc1 (centres undefined)	D2 antag 83.2
Cc1ccc([N+](=O)[O-])c(OCCN2CCC(Cc3ccccc3)CC2)c1	D2 antag 68.3
COc1ccc(-c2nc3sc(CCNC(=O)c4cc(Cl)ccc4OC)c(C)n3n2)cc1	none (no result: D2 PAM-1, D2 ag-1, D2 antag)
CCOC(=O)N1CCC(NCCNC(=O)c2ccc(F)cc2)CC1	D2 antag 66
COc1cc(/C=C/CNC[C@H]2O[C@@H](n3cnc4c(N)ncnc43)[C@H](O)[C@@H]2O)ccc1O	none (no result: D2 antag, D2 PAM-2, D2 ag-2)
CSc1ccc(CCNC(=O)c2sc3ncccc3c2-n2cccc2)cc1	none (no result: D2 PAM-1, D2 ag-1, D2 antag)
COc1ccc(NC(=O)CCCN2C(=O)C3C4C=CC(C4)C3C2=O)c(OC)c1 (centres undefined)	D2 antag 35
COc1ccc(C(=O)O/N=C(\N)Cc2ccc(Cl)cc2)cc1OC	D2 PAM-1 164.5
CCCCNc1nc2ccccc2n1CC(=O)N1CCc2ccccc2C1	D2 antag 52.9
CCCc1nnc(-c2cc(OC)c(OC)c(OC)c2)o1	D2 antag 30.0
Cn1cc(-c2cc3n(n2)CCC(=O)N3CC(=O)NCc2ccccc2)c2ccccc21	none (no result: D2 PAM-1, D2 ag-1, D2 antag)
Cc1cccc2cc(C#N)c(SCC(=O)N3CC(=O)Nc4ccccc43)nc12	D2 antag 33.6
COc1ccccc1N1CCN(C(=O)Cn2c(=O)nc(-c3ccccc3)c3cc(Cl)ccc32)CC1	none (no result: D2 PAM-1, D2 ag-1, D2 antag)
CCCCn1c(=O)c2oc3ccccc3c2n(Cc2cccc(C)c2)c1=O	none (no result: D2 PAM-1, D2 ag-1, D2 antag)
O=C(CN1CCCCC1)N1CCN(c2ccccc2)CC1	none
Cc1nc2c(-c3ccccc3)c(C)nn2c(C)c1CCC(=O)N1CCOCC1	D2 PAM-2 31.8
O=C(C1CCN(c2nnc(-n3cccc3)s2)CC1)N1CCN(Cc2ccc3c(c2)OCO3)CC1	D2 antag 31.5, D2 ag-2 71.4
Cc1cc(NC(=O)CCCSc2nc(-c3ccco3)cc(C(F)(F)F)n2)n(-c2ccccc2)n1	D2 PAM-2 33
Cc1cccc(N2CCN(CC3CCCCC3)CC2)c1C	D2 antag 73
O=C(NCCc1ccccc1)C1COc2ccccc2O1 (centres undefined)	none
CC1Oc2ccccc2N(CC(=O)NC2CC2)C1=O (centres undefined)	D2 antag 32.7 (no result: D2 PAM-2)
COc1cc(C(=O)OCc2cc(=O)n3ccsc3n2)cc(OC)c1OC	none (no result: D2 PAM-1, D2 ag-1, D2 antag)
Cc1cc(Oc2ccc(C#N)cc2)nc(NCc2ccccc2)n1	D2 antag 42.4
Cc1[nH]c2ccccc2c1C(=O)CN1CCN(C/C=C/c2ccccc2)CC1	D2 antag 80
Cc1ccc(C(=O)Nc2ccc3c(c2)OCO3)cc1NC(=O)c1ccco1	D2 antag 48
COc1cccc(OC)c1C(=O)NC(=O)Nc1c(C)cccc1C	D2 antag 32
c1ccc(CN2CCC3(CCCc4ccccc43)CC2)cc1	D2 antag 43
COc1cccc(CNC(=O)C2CCN(C(=O)c3sccc3-n3cccc3)CC2)c1	none (no result: D2 PAM-1, D2 ag-1, D2 antag)
COc1ccccc1NC(=O)C1=C(C)Nc2nc(-c3ccco3)nn2C1c1ccccc1F (centres undefined)	none (no result: D2 PAM-1, D2 ag-1, D2 antag, D2 ag-2)
C[C@@H](C(=O)NC1CCN(Cc2ccccc2)CC1)N1C(=O)N2CCc3c([nH]c4ccccc34)[C@@]2(C)C1=O	none
O=C(Nc1ccc2c(c1)C(=O)NC2=O)c1ccc(S(=O)(=O)N2CCCC2)cc1	D2 antag 30.8
CCOC(=O)N1CCN(C(=O)CNC(=O)c2nn(-c3ccc(OC)c(Cl)c3)c(=O)c3ccccc23)CC1	D2 PAM-2 43
COc1cc(NC(=S)N2CCN(c3ccccn3)CC2)cc(OC)c1OC	none (no result: D2 antag, D2 PAM-2, D2 ag-2)
Nc1cc(C(F)(F)F)ccc1Nc1ccccc1	D2 antag 67
Cc1ccc(N=Cc2sc(O)c3ccccc23)cc1	D2 ag-2 65
COc1cc2c(cc1OC)CN(C(=O)c1ccc3nc[nH]c3c1)CC2	none
O=[N+]([O-])c1ccc(OCCCCN2CCc3ccccc3C2)cc1	D2 antag 62
CCc1ccccc1NC(=O)N1CCCC(CCC(=O)N(C)CCc2ccccn2)C1 (centres undefined)	D2 antag 32.8
CCOc1ccc(CNC(=O)c2cccn2-c2nnc(N3CCCCC3)s2)cc1OC	none (no result: D2 PAM-1, D2 ag-1, D2 antag)
Cn1c(SCC(=O)N2CCN(c3ccccc3)CC2)nnc1-c1ccco1	none
O=Cc1ccc(OCC(=O)NCC2CCCO2)cc1 (centres undefined)	D2 antag 30
Cc1cc(-c2ccc(S(=O)(=O)Nc3ccc(Cl)cc3C)cc2)on1	none (no result: D2 PAM-1, D2 ag-1, D2 antag)
CSC1=NC2(CCN(C(=O)NC3CCCCC3)CC2)N=C1c1ccc(C)c(C)c1	none (no result: D2 PAM-1, D2 ag-1, D2 antag)
COc1ccc(NC(=O)c2cc(S(=O)(=O)N3CCCCCC3)cn2C)cc1Cl	none (no result: D2 PAM-1, D2 ag-1, D2 antag, D2 ag-2)
COc1ccc(/C=C/C(=O)N2CCN(S(=O)(=O)c3ccccc3Br)CC2)cc1OC	none (no result: D2 antag, D2 PAM-2, D2 ag-2)
O=C(O)CCn1nnc(-c2cccs2)n1	none
CCCCCc1c(C)nc(N2CCc3ccccc3C2)[nH]c1=O	D2 antag 31.9
COc1cccc(C2CC(=O)Nc3c2c(=O)n(C)c2nc4ccccc4n32)c1OC (centres undefined)	none (no result: D2 PAM-1, D2 ag-1, D2 antag)
CCOc1cc(C)ccc1OCc1nnc(SCC(=O)c2cccc([N+](=O)[O-])c2)n1CC	none
Cc1ccc(N(C(=O)c2snc(C(N)=O)c2N)C(C(=O)NC2CCCC2)c2ccncc2)cc1 (centres undefined)	D2 antag 104.8
CC(C)COC(=O)N1CCCCC1c1cc(C(=O)Nc2ccccc2)no1 (centres undefined)	none (no result: D2 antag, D2 PAM-2, D2 ag-2)
Cc1ccc(CN2CCN(CCC(C)C)C(CCO)C2)s1 (centres undefined)	D2 antag 57
O=c1cc(-c2ccc([N+](=O)[O-])cc2)nc2cc(-c3ccc(Cl)cc3)[nH]n12	D2 antag 35.5 (no result: D2 PAM-1, D2 ag-1)
COc1ccc(S(=O)(=O)N2CCN(C3CCCCCCC3)CC2)cc1	D2 antag 34.3!
O=C(COc1cc2oc(=O)c3c(c2cc1Cl)CCC3)Nc1ccc(CN2CCOCC2)cc1	D2 PAM-2 30
C/C=C(\C)CN1CCN(c2cccc(C)c2C)CC1	D2 antag 85
CC(NC(=O)CCNC(=O)c1ccccc1Cl)c1ccc(-n2ccnc2)cc1 (centres undefined)	none
O=C(OCC(=O)N1CCCC1=O)c1ccc(O)cc1O	none
CC(=O)c1ccc(S(=O)(=O)N2CCN(C(=O)c3ccc(-n4nc(C)c(Cl)c4C)cc3)CC2)cc1	D2 antag 30.6
